Assay results as given in the supplement of paper PMC8728848.
Only a selection was taken, and the strongest signals are over-represented in it overall.

Legend:
Assay in all cases: glycan array binding signal (z-score within array); higher = stronger binding
Conditions in all cases: glycan notation: IUPAC condensed, linker removed
[1] = molecular target: Fuc(a1-2)Gal(b1-4)GlcNAc(b1-2)[Fuc(a1-2)Gal(b1-4)GlcNAc(b1-4)]Man(a1-3)[Fuc(a1-2)Gal(b1-4)GlcNAc(b1-2)Man(a1-6)]Man(b1-4)GlcNAc(b1-4)GlcNAc
Outline: (§1)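 From the Consortium for Functional Glycomics database, 3228 arrays were curated, keeping only those whose protein sequence was available. Binding is given as a within-array Z-score averaged across arrays sharing a protein sequence and across linkers. Negative Z-scores can be read as non-binding.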

[2] = molecular target: Fuc(a1-2)Gal(b1-4)GlcNAc(b1-6)GalNAc
Outline: as §1

[3] = molecular target: Fuc(a1-2)Gal(b1-4)[Fuc(a1-3)]GlcNAc(b1-2)[Fuc(a1-2)Gal(b1-4)[Fuc(a1-3)]GlcNAc(b1-4)]Man(a1-3)[Fuc(a1-2)Gal(b1-4)[Fuc(a1-3)]GlcNAc(b1-2)Man(a1-6)]Man(b1-4)GlcNAc(b1-4)GlcNAc
Outline: as §1

[4] = molecular target: Fuc(a1-2)Gal(b1-4)[Fuc(a1-3)]GlcNAc(b1-3)Gal(b1-4)[Fuc(a1-3)]GlcNAc(b1-3)Gal(b1-4)[Fuc(a1-3)]GlcNAc
Outline: as §1

[5] = molecular target: Fuc(a1-2)Gal6S(b1-3)GlcNAc
Outline: as §1

Fuc(a1-2)Gal6S(b1-4)Glc = molecular target: Fuc(a1-2)Gal6S(b1-4)Glc
Outline: as §1

[6] = molecular target: Fuc(a1-2)[Gal(a1-4)]Gal(b1-4)GlcNAc
Outline: as §1

[7] = molecular target: Fuc(a1-3)[Gal(b1-4)]GlcNAc
Outline: as §1

[8] = molecular target: Fuc(a1-3)[Gal(b1-4)]GlcNAc(b1-2)Man
Outline: as §1

[9] = molecular target: Gal(a1-3)Gal(b1-3)GlcNAc(b1-2)Man(a1-3)[Gal(a1-3)Gal(b1-3)GlcNAc(b1-2)Man(a1-6)]Man(b1-4)GlcNAc(b1-4)GlcNAc
Outline: as §1

Gal(a1-3)Gal(b1-4)GlcNAc = molecular target: Gal(a1-3)Gal(b1-4)GlcNAc
Outline: as §1

[10] = molecular target: Gal(a1-3)Gal(b1-4)GlcNAc(b1-2)Man(a1-3)[Gal(a1-3)Gal(b1-4)GlcNAc(b1-2)Man(a1-6)]Man(b1-4)GlcNAc(b1-4)GlcNAc
Outline: as §1

[11] = molecular target: Gal(a1-3)Gal(b1-4)[Fuc(a1-3)]GlcNAc
Outline: as §1

[12] = molecular target: Gal(a1-3)[Gal(a1-4)]Gal(b1-4)GlcNAc
Outline: as §1

[13] = molecular target: Gal(a1-4)Gal(b1-3)GlcNAc(b1-2)Man(a1-3)[Gal(a1-4)Gal(b1-3)GlcNAc(b1-2)Man(a1-6)]Man(b1-4)GlcNAc(b1-4)GlcNAc
Outline: as §1

Gal(a1-4)Gal(b1-4)GlcNAc = molecular target: Gal(a1-4)Gal(b1-4)GlcNAc
Outline: as §1

[14] = molecular target: Gal(a1-4)Gal(b1-4)GlcNAc(b1-2)Man(a1-3)[Gal(a1-4)Gal(b1-4)GlcNAc(b1-2)Man(a1-6)]Man(b1-4)GlcNAc(b1-4)GlcNAc
Outline: as §1

[15] = molecular target: Gal(a1-4)Gal(b1-4)GlcNAc(b1-3)Gal(b1-4)Glc
Outline: as §1

Gal(a1-4)GlcNAc = molecular target: Gal(a1-4)GlcNAc
Outline: as §1

[16] = molecular target: Gal(b1-3)Gal(b1-4)GlcNAc(b1-2)Man(a1-3)[Gal(b1-3)Gal(b1-4)GlcNAc(b1-2)Man(a1-6)]Man(b1-4)GlcNAc(b1-4)GlcNAc
Outline: as §1

[17] = molecular target: Gal(b1-3)GalNAc(b1-3)Gal(a1-4)Gal(b1-4)Glc
Outline: as §1

[18] = molecular target: Gal(b1-3)GlcNAc(b1-3)Gal(b1-4)Glc
Outline: as §1

[19] = molecular target: Gal(b1-4)GlcNAc(b1-2)Man(a1-6)[Man(a1-3)]Man(b1-4)GlcNAc(b1-4)GlcNAc
Outline: as §1

Gal3S(b1-3)GlcNAc = molecular target: Gal3S(b1-3)GlcNAc
Outline: as §1

[20] = molecular target: Gal3S(b1-3)[Fuc(a1-4)]GlcNAc
Outline: as §1

[21] = molecular target: GalNAc(b1-3)Gal(a1-4)Gal(b1-4)GlcNAc(b1-3)Gal(b1-4)Glc
Outline: as §1

GalNAc(b1-4)GlcNAc = molecular target: GalNAc(b1-4)GlcNAc
Outline: as §1

[22] = molecular target: GlcNAc(a1-4)Gal(b1-4)GlcNAc(b1-3)Gal(b1-4)Glc
Outline: as §1

[23] = molecular target: GlcNAc(a1-4)Gal(b1-4)GlcNAc(b1-3)Gal(b1-4)[Fuc(a1-3)]GlcNAc(b1-3)Gal(b1-4)[Fuc(a1-3)]GlcNAc
Outline: as §1

[24] = molecular target: GlcNAc(b1-2)Man(a1-3)[GlcNAc(b1-2)Man(a1-6)]Man(b1-4)GlcNAc(b1-4)[Fuc(a1-6)]GlcNAc
Outline: as §1

[25] = molecular target: GlcNAc(b1-2)[GlcNAc(b1-6)]Man(a1-6)[GlcNAc(b1-2)Man(a1-3)]Man(b1-4)GlcNAc(b1-4)[Fuc(a1-6)]GlcNAc
Outline: as §1

[26] = molecular target: GlcNAc(b1-3)Gal(b1-4)GlcNAc(b1-3)GalNAc
Outline: as §1

[27] = molecular target: GlcNAc(b1-3)[GlcNAc(b1-4)][GlcNAc(b1-6)]GlcNAc
Outline: as §1

Man(a1-2)Man(a1-3)Man = molecular target: Man(a1-2)Man(a1-3)Man
Outline: as §1

[28] = molecular target: Neu5Ac(a2-3)Gal(b1-4)GlcNAc(b1-2)Man(a1-3)[GlcNAc(b1-4)][Neu5Ac(a2-3)Gal(b1-4)GlcNAc(b1-2)Man(a1-6)]Man(b1-4)GlcNAc(b1-4)GlcNAc
Outline: as §1

[29] = molecular target: Neu5Ac(a2-3)Gal(b1-4)GlcNAc(b1-3)Gal(b1-4)[Fuc(a1-3)]GlcNAc
Outline: as §1

[30] = molecular target: Neu5Ac(a2-3)[GalNAc(b1-4)]Gal(b1-4)Glc
Outline: as §1

[31] = molecular target: Neu5Ac(a2-6)Gal(b1-4)GlcNAc6S
Outline: as §1

[32] = molecular target: Neu5Gc(a2-8)Neu5Ac(a2-3)Gal(b1-4)GlcNAc
Outline: as §1

B1: PA-IL (Pseudomonas aeruginosa), Q05097 (protein)
chain: MAWKGEVLANNEAGQVTSIIYNPGDVITIVAAGWASYGPTQKWGPQGDREHPDQGLICHDAFCGALVMKIGNSGTIPVNTGLFRWVAPNNVQGAITLIYNDVPGTYGNNSGSFSVNIGKDQS
In the case of B1, the “glycan array binding signal (z-score)” value [1] is reported as -0.197, the “glycan array binding signal (z-score)” value [2] is reported as -0.201 and the “glycan array binding signal (z-score)” value [3] is reported as -0.185. For the same binder, the “glycan array binding signal (z-score)” value [4] was -0.213, the “glycan array binding signal (z-score)” value [5] was -0.225 and the “glycan array binding signal (z-score)” value (Fuc(a1-2)Gal6S(b1-4)Glc) was -0.229. For the same binder, the “glycan array binding signal (z-score)” value [6] was 5.44, the “glycan array binding signal (z-score)” value [7] was -0.224 and the “glycan array binding signal (z-score)” value [8] was -0.233. The “glycan array binding signal (z-score)” value [9] was 0.015, the “glycan array binding signal (z-score)” value (Gal(a1-3)Gal(b1-4)GlcNAc) was 5.08 and the “glycan array binding signal (z-score)” value [10] was 6.97. The “glycan array binding signal (z-score)” value [11] was 5.02, the “glycan array binding signal (z-score)” value [12] was 6.55 and the “glycan array binding signal (z-score)” value [13] was 7.29. For the same binder, the “glycan array binding signal (z-score)” value (Gal(a1-4)Gal(b1-4)GlcNAc) was 4.79, the “glycan array binding signal (z-score)” value [14] was 8.23 and the “glycan array binding signal (z-score)” value [15] was 5.73. The “glycan array binding signal (z-score)” value (Gal(a1-4)GlcNAc) was 3.63, the “glycan array binding signal (z-score)” value [16] was 7.65 and the “glycan array binding signal (z-score)” value [17] was -0.228. The “glycan array binding signal (z-score)” value [18] was -0.228, the “glycan array binding signal (z-score)” value [19] was -0.237 and the “glycan array binding signal (z-score)” value (Gal3S(b1-3)GlcNAc) was -0.229. The “glycan array binding signal (z-score)” value [20] was -0.225, the “glycan array binding signal (z-score)” value [21] was -0.228 and the “glycan array binding signal (z-score)” value (GalNAc(b1-4)GlcNAc) was -0.236. For the same binder, the “glycan array binding signal (z-score)” value [22] was -0.23, the “glycan array binding signal (z-score)” value [23] was -0.203 and the “glycan array binding signal (z-score)” value [24] was -0.214. For the same binder, the “glycan array binding signal (z-score)” value [25] was -0.217, the “glycan array binding signal (z-score)” value [26] was -0.221 and the “glycan array binding signal (z-score)” value [27] was -0.228. For the same binder, the “glycan array binding signal (z-score)” value (Man(a1-2)Man(a1-3)Man) was -0.226, the “glycan array binding signal (z-score)” value [28] was -0.244 and the “glycan array binding signal (z-score)” value [29] was -0.226. For the same binder, the “glycan array binding signal (z-score)” value [30] was -0.226, the “glycan array binding signal (z-score)” value [31] was -0.228 and the “glycan array binding signal (z-score)” value [32] was -0.245.
